{"source": "ChEMBL document CHEMBL3988442", "about": "“University of Dundee, Small-Polar-MMV Screening Library” (2021)"}
{"biological_target": "Sialic acid-binding Ig-like lectin 9 (Homo sapiens) (UniProt Q9Y336)", "sequence (Q9Y336 whole entry)": "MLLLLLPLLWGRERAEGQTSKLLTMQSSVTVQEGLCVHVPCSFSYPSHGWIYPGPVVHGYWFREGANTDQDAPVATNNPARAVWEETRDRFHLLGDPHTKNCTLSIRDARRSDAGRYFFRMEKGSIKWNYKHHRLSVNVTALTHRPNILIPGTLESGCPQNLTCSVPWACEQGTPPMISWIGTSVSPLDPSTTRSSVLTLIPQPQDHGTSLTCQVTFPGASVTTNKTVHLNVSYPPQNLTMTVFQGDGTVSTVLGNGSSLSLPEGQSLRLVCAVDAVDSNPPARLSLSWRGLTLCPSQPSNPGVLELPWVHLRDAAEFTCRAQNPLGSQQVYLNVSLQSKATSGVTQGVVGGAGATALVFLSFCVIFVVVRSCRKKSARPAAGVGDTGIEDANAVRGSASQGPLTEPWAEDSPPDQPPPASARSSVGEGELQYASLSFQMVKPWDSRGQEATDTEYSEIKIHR", "assay": "Hs-Siglec9 ALPHAscreen SOP 20170721", "design": "scale not given: direction of the effect not stated beside the values", "settings": "10 µM", "units": {"Percent Effect": "%"}}
{"molecule": "Cc1csc(N2CCCN(C(=O)c3c(C)oc(C)c3C)CC2)n1", "Percent Effect": 3.18}
{"molecule": "CCc1nnc(CN2CCCC(c3cc(C(F)(F)F)[nH]n3)C2)o1", "note": "(stereo not given)", "Percent Effect": -0.304}
{"molecule": "Cc1cnn(CC2CCCCN2C(=O)c2cc(Cl)c[nH]2)c1", "note": "(stereo not given)", "Percent Effect": 10.9}
{"molecule": "COC(=O)C1CCN(C(=O)c2ccc(C)c(NS(C)(=O)=O)c2)CC1", "Percent Effect": -2.25}
{"molecule": "c1cc(-c2noc(CN3CCn4c(nnc4C4CC4)C3)n2)co1", "Percent Effect": 1.91}
{"molecule": "CN(CC(=O)Nc1ccc(Br)cn1)C(=O)Cc1ccc(O)cc1", "Percent Effect": 0.45}
{"molecule": "CCc1ncc2c(n1)CN(CC(=O)Nc1nnc(C)s1)CC2", "Percent Effect": 0.404}
{"molecule": "COCCN1CCN(Cc2ccc(F)c(C)c2)[C@H]2CS(=O)(=O)C[C@H]21", "Percent Effect": 28.9}
{"molecule": "CNC(=O)N1C[C@H]2C[C@H](C(=O)Nc3ccccc3)[C@@H](C1)O2", "Percent Effect": 1.87}
{"molecule": "Cc1cccc(CN2C(=O)CCC23CCN(c2ncc(F)cn2)CC3)n1", "Percent Effect": -3.32}
{"molecule": "N#Cc1cccc(S(=O)(=O)NC(=O)COc2ccc3c(c2)CCC3)c1", "Percent Effect": -9.11}
{"molecule": "O=C(Cn1cc(-c2ccccc2)ncc1=O)Nc1ccncc1", "Percent Effect": 4.3}
{"molecule": "O=C(N1CCCC1)N1CCC2(CCCN(CCOc3ccccc3)C2)C1", "note": "(stereo not given)", "Percent Effect": -3.35}
{"molecule": "CNc1cncc(C2CCCN2Cc2c[nH]cn2)n1", "note": "(stereo not given)", "Percent Effect": -0.612}
{"molecule": "CO[C@@H]1CCN(C(=O)c2ccccn2)[C@H]1Cc1ccccc1", "Percent Effect": 2.27}
{"molecule": "CC1(C)OCC(CNC(=O)c2cnn(-c3cc(Cl)ccc3Cl)c2N)O1", "note": "(stereo not given)", "Percent Effect": -9.42}
{"molecule": "CN(C)c1ccc(NC(=O)NCc2ccccn2)cn1", "Percent Effect": -3.66}
{"molecule": "Cc1cnn(CC2CCCN2CC(=O)Nc2cc(C(C)(C)C)no2)c1", "note": "(stereo not given)", "Percent Effect": 2.37}
{"molecule": "Cn1cc(C(=O)N2CCC(Cc3nccs3)CC2)cn1", "Percent Effect": -7.82}
{"molecule": "CN1CCN(CCO)C(=O)C12CCN(Cc1ccsc1)CC2", "Percent Effect": -2.51}
{"molecule": "Cc1ccc(C(=O)N2CCC3(CC2)CC(N2CCOCC2)C3)cc1", "Percent Effect": -5.57}
{"molecule": "Cn1ncc2c1NC(=O)CC2c1ccc(O)cc1", "note": "(stereo not given)", "Percent Effect": -2.98}
{"molecule": "CNC(=O)c1cc(S(=O)(=O)C(C)C)cs1", "Percent Effect": 28.2}
{"molecule": "CCC1c2ccsc2CCN1C(=O)NCc1cc[nH]n1", "note": "(stereo not given)", "Percent Effect": -4.75}
{"molecule": "CC[C@@H]1N(Cc2ccsc2)CCC[C@]12CCC(=O)N2CCOC", "Percent Effect": -1.28}
{"molecule": "CCNC(=O)[C@@H]1C[C@@H](NC(=O)Cc2ccncc2)CN1Cc1ccsc1", "Percent Effect": 3.71}
{"molecule": "O=C(NCCO)c1ccn(-c2ccc3ccccn23)n1", "Percent Effect": -8.91}
{"molecule": "NC[C@H]1CC[C@H](C(NC(=O)c2ccccc2)c2ccccn2)CC1", "note": "(stereo not given in full)", "Percent Effect": -7.17}
{"molecule": "O=C(C1CCOC1)N1CCc2ncc(CNc3ccccn3)n2CC1", "note": "(stereo not given)", "Percent Effect": 8.26}
{"molecule": "CCc1nc(C2CCCN2CCn2cncn2)no1", "note": "(stereo not given)", "Percent Effect": 7.59}
{"molecule": "CC(C)(C)n1ncc2c1NC(=O)CC2c1ccsc1", "note": "(stereo not given)", "Percent Effect": -2.29}
{"molecule": "Cn1nc2c(cc1=O)CN(Cc1nnc(-c3ccco3)o1)CC2", "Percent Effect": -11.1}
{"molecule": "CCc1nc(CC(=O)N2CCCC2Cn2cccn2)cs1", "note": "(stereo not given)", "Percent Effect": 6.12}
{"molecule": "CC(C)c1nnc2n1CCN(C(=O)c1ccc3cc[nH]c3c1)C2", "Percent Effect": 4.04}
{"molecule": "O=C(O)c1cc(S(=O)(=O)N2CCOc3ccccc32)ccc1F", "Percent Effect": -10.2}
{"molecule": "CCCc1cc(CNC(=O)C2CCOc3ccccc3C2)on1", "note": "(stereo not given)", "Percent Effect": 3.17}
{"molecule": "Cc1cc(NC(=O)NCC2CCOC2)no1", "note": "(stereo not given)", "Percent Effect": 0.0318}
{"molecule": "CC(C)c1nc(C2CCCN2CC(=O)Nc2nncs2)no1", "note": "(stereo not given)", "Percent Effect": 8.36}
{"molecule": "CCOC1CCCN(C(=O)c2sccc2-n2cnnn2)C1", "note": "(stereo not given)", "Percent Effect": -9.12}
{"molecule": "CC(=O)N1C[C@@H](c2ccsc2)[C@@H]2CN(Cc3ccccc3)CC[C@@H]21", "Percent Effect": 0.781}
{"system": "Trypanosoma cruzi", "assay": "Trypanosoma cruzi phosphomannomutase and mannose-1-phosphate guanylyltransferase assay", "assay_type": "functional", "design": "scale not given: direction of the effect not stated beside the values", "settings": "10 µM", "units": {"Percent Effect": "%"}}
{"molecule": "Cc1csc(N2CCCN(C(=O)c3c(C)oc(C)c3C)CC2)n1", "Percent Effect": 4.22}
{"molecule": "CCc1nnc(CN2CCCC(c3cc(C(F)(F)F)[nH]n3)C2)o1", "note": "(stereo not given)", "Percent Effect": -4.22}
{"molecule": "Cc1cnn(CC2CCCCN2C(=O)c2cc(Cl)c[nH]2)c1", "note": "(stereo not given)", "Percent Effect": 6.53}
{"molecule": "COC(=O)C1CCN(C(=O)c2ccc(C)c(NS(C)(=O)=O)c2)CC1", "Percent Effect": -3.2}
{"molecule": "c1cc(-c2noc(CN3CCn4c(nnc4C4CC4)C3)n2)co1", "Percent Effect": 4.04}
{"molecule": "CN(CC(=O)Nc1ccc(Br)cn1)C(=O)Cc1ccc(O)cc1", "Percent Effect": 2.61}
{"molecule": "CCc1ncc2c(n1)CN(CC(=O)Nc1nnc(C)s1)CC2", "Percent Effect": -4.22}
{"molecule": "COCCN1CCN(Cc2ccc(F)c(C)c2)[C@H]2CS(=O)(=O)C[C@H]21", "Percent Effect": 12.3}
{"molecule": "CNC(=O)N1C[C@H]2C[C@H](C(=O)Nc3ccccc3)[C@@H](C1)O2", "Percent Effect": 0.0974}
{"molecule": "Cc1cccc(CN2C(=O)CCC23CCN(c2ncc(F)cn2)CC3)n1", "Percent Effect": -1.13}
{"molecule": "N#Cc1cccc(S(=O)(=O)NC(=O)COc2ccc3c(c2)CCC3)c1", "Percent Effect": 6.48}
{"molecule": "O=C(Cn1cc(-c2ccccc2)ncc1=O)Nc1ccncc1", "Percent Effect": -0.097}
{"molecule": "O=C(N1CCCC1)N1CCC2(CCCN(CCOc3ccccc3)C2)C1", "note": "(stereo not given)", "Percent Effect": -2.63}
{"molecule": "CNc1cncc(C2CCCN2Cc2c[nH]cn2)n1", "note": "(stereo not given)", "Percent Effect": -4.14}
{"molecule": "CO[C@@H]1CCN(C(=O)c2ccccn2)[C@H]1Cc1ccccc1", "Percent Effect": 1.5}
{"molecule": "CC1(C)OCC(CNC(=O)c2cnn(-c3cc(Cl)ccc3Cl)c2N)O1", "note": "(stereo not given)", "Percent Effect": -1.97}
{"molecule": "CN(C)c1ccc(NC(=O)NCc2ccccn2)cn1", "Percent Effect": -3.92}
{"molecule": "Cc1cnn(CC2CCCN2CC(=O)Nc2cc(C(C)(C)C)no2)c1", "note": "(stereo not given)", "Percent Effect": 3.73}
{"molecule": "Cn1cc(C(=O)N2CCC(Cc3nccs3)CC2)cn1", "Percent Effect": -4.54}
{"molecule": "CN1CCN(CCO)C(=O)C12CCN(Cc1ccsc1)CC2", "Percent Effect": -1.88}
{"molecule": "Cc1ccc(C(=O)N2CCC3(CC2)CC(N2CCOCC2)C3)cc1", "Percent Effect": 1.31}
{"molecule": "Cn1ncc2c1NC(=O)CC2c1ccc(O)cc1", "note": "(stereo not given)", "Percent Effect": -8.63}
{"molecule": "CNC(=O)c1cc(S(=O)(=O)C(C)C)cs1", "Percent Effect": 3.75}
{"molecule": "CCC1c2ccsc2CCN1C(=O)NCc1cc[nH]n1", "note": "(stereo not given)", "Percent Effect": -4.79}
{"molecule": "CC[C@@H]1N(Cc2ccsc2)CCC[C@]12CCC(=O)N2CCOC", "Percent Effect": -3.19}
{"molecule": "CCNC(=O)[C@@H]1C[C@@H](NC(=O)Cc2ccncc2)CN1Cc1ccsc1", "Percent Effect": -4.56}
{"molecule": "O=C(NCCO)c1ccn(-c2ccc3ccccn23)n1", "Percent Effect": 3.99}
{"molecule": "NC[C@H]1CC[C@H](C(NC(=O)c2ccccc2)c2ccccn2)CC1", "note": "(stereo not given in full)", "Percent Effect": 4.54}
{"molecule": "O=C(C1CCOC1)N1CCc2ncc(CNc3ccccn3)n2CC1", "note": "(stereo not given)", "Percent Effect": -0.682}
{"molecule": "CCc1nc(C2CCCN2CCn2cncn2)no1", "note": "(stereo not given)", "Percent Effect": -0.187}
{"molecule": "CC(C)(C)n1ncc2c1NC(=O)CC2c1ccsc1", "note": "(stereo not given)", "Percent Effect": -7.47}
{"molecule": "Cn1nc2c(cc1=O)CN(Cc1nnc(-c3ccco3)o1)CC2", "Percent Effect": 4.6}
{"molecule": "CCc1nc(CC(=O)N2CCCC2Cn2cccn2)cs1", "note": "(stereo not given)", "Percent Effect": 0.402}
{"molecule": "CC(C)c1nnc2n1CCN(C(=O)c1ccc3cc[nH]c3c1)C2", "Percent Effect": -1.61}
{"molecule": "O=C(O)c1cc(S(=O)(=O)N2CCOc3ccccc32)ccc1F", "Percent Effect": 5.54}
{"molecule": "CCCc1cc(CNC(=O)C2CCOc3ccccc3C2)on1", "note": "(stereo not given)", "Percent Effect": 2.62}
{"molecule": "Cc1cc(NC(=O)NCC2CCOC2)no1", "note": "(stereo not given)", "Percent Effect": -6.63}
{"molecule": "CC(C)c1nc(C2CCCN2CC(=O)Nc2nncs2)no1", "note": "(stereo not given)", "Percent Effect": 0.402}
{"molecule": "CCOC1CCCN(C(=O)c2sccc2-n2cnnn2)C1", "note": "(stereo not given)", "Percent Effect": 8.73}
{"molecule": "CC(=O)N1C[C@@H](c2ccsc2)[C@@H]2CN(Cc3ccccc3)CC[C@@H]21", "Percent Effect": 1.77}
